In the library only some 1.4% were active in any assay of this set; here they are far more common.
HTT aggregate: inhibitors of mutant huntingtin aggregate formation in PC12 cells; AID 1688; Potency, µM (titrated, usually from 46.1 µM), for inactives: at the highest dose activity change, negative = inhibition, hits mostly inhibitors; hit rate 1.1% among 220,000; PC12 HttQ103-GFP aggregates, Acumen cytometry, 40 h; note: % is set by controls: 0 for no effect and ±100 for the full control effect; nearly all actives have a fitted effect of over 60% in size
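PC12 cells stably carrying ecdysone-inducible HTT exon 1 Q103–GFP were induced with tebufenozide (100 nM final) and treated with library compounds in titration. GFP aggregates in lysates were counted by laser scanning cytometry.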
ERK EGF block: inhibitors of EGF-stimulated ERK signaling pathway | HEK293-V1b, EGF-stimulated phospho-ERK AlphaScreen | Potency, µM (series often up to 11.5 µM), for inactives: top-dose activity change, negative = inhibition, most hits filed as inhibitors | hit rate 0.41% among 130,000 | AID 1454;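 note: plate controls were stimulated vehicle wells for no effect and unstimulated vehicle basal for full effect; nearly all actives have a fitted effect of over 55% in size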
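Stably V1b-transfected HEK293 cells; 30 min compound, then EGF 25 nM final for 5 min at 37C; 10 min lysis; phospho-ERK by AlphaScreen after 5 hr beads at room temperature.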
HTT ATP protect: protects HTT-Q103 PC12 cells, measured by ATP; PC12 HTT-Q103 induced, cytoprotection, ATP luminescence, 40 h; Potency, µM (highest dose often 56.4 µM), for the others: cytoprotection (ATP increase), hits mostly activators; hit rate 0.14% among 230,000; note: % of control where 0% means no effect; nearly all actives have a fitted effect of over 45% in size
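ATP quantification (ATPlite) reports survival of PC12 cells in which tebufenozide, 100 nM final, switches on Htt exon 1 with 103 glutamines linked to GFP; compounds are titrated.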
Starred values were filed as active, the others as inactive; ? = inconclusive; . = no result shown; ! = not active in a repeat; [ ] = dose if it differs, or a comment. Calls come from the whole dose curve; as a rule, active = well fitted curve in the direction sought with a large enough effect; inconclusive = small, poorly fitted or top-dose-only effect, or another doubt; inactive = no such curve, though single readings can be large; an effect the other way counts as inactive or inconclusive. Potency is the fitted concentration of half-maximal effect.

SMILES | HTT aggregate | ERK EGF block | HTT ATP protect
COc1ccccc1CN1CCCC2(CCN(C(=O)c3ccco3)CC2)C1 | . | 4% | ?
C=C(C)C(O)C(CC/C=C(\C)C(=O)OCC)OC (configuration not stated) | . | . | -13%[10 µM]
COC(=O)[C@H](CCSC)NC(=O)C/C=C\[C@@H](C)[C@@H](CO)OC | . | . | 0%[10 µM]
COC(=O)N1CC=CC1(C)C(=O)NCc1ccc(C)o1 (configuration not stated) | . | 3% | -55%
CC(=O)c1c(O)c(C)c(O)c2c1OC1=CC(=O)C(C(C)=O)C(=O)[C@@]12C (some centres not stated) | . | 3% | -11%[1.9 µM]
Cc1ccc(S(=O)(=O)N2C(=O)/C(=C3\SC(=S)NC3=O)c3ccccc32)cc1 | 0.79µM* | 1%[57.5 µM] | .
CC(=O)[C@H](C(=N)C#N)C(=O)Nc1ccccc1 | . | . | -6%[10 µM]
O=C(Nc1ccc(-c2nc3cccnc3s2)cc1)c1ccco1 | ? | . | -28%[10 µM]
COc1ccc(C/C(O)=C(\C#N)c2nc3ccccc3s2)cc1 | 13µM* | . | 6%[10 µM]
C(=N\n1cnnc1)/c1ccc(OCc2ccccc2)cc1 | 0% | . | -22%
Cc1ccccc1C1=NC(C(F)(F)F)(C(F)(F)F)c2c(n(C)c(=O)n(C)c2=O)N1 | -3% | 0% | 5%[10 µM]
Cc1ccc2c(c1)C(=O)C1(O)CCN(c3ccccc3)C1=N2 (configuration not stated) | . | . | -99%
CCC(CO)[n+]1c(C)cc(/C=C2\Sc3ccccc3N2Cc2ccccc2)cc1C (configuration not stated) | 20µM* | 4% | -66%[10 µM]
c1cc(C(c2nnnn2C2CCCC2)N2CCOCC2)ccn1 (configuration not stated) | -4% | . | -10%
CN(C)c1ncc2nc(-c3cc(F)cc(F)c3)c(=O)n(C[C@H]3CCCO3)c2n1 | . | . | 3%
CCC1CCCCN1S(=O)(=O)c1ccc(C(=O)Nc2nnc(-c3ccccc3Cl)o2)cc1 (configuration not stated) | 7.9µM* | 5% | 29%[10 µM]
Cc1ccc(CNC(=O)C(Cc2ccccc2)NS(=O)(=O)c2ccc(Br)s2)cc1 (configuration not stated) | 25µM* | -2% | .
C[N+]1(C)CCC[C@H]1C(=O)[O-] | . | 2%[25.7 µM] | 5%[40.3 µM]
Cc1noc(C)c1C(=O)N1CCC2(CCCN(Cc3ccc(C#N)cc3)C2)CC1 | . | -8% | -32%
C[Si](C)(C)C#Cc1ccccc1NC(=S)Nc1ccccc1 | . | -8% | -42%
Cc1ccccc1NC(=O)Cc1cn(C)c2ccccc12 | 9% | . | -1%
Cc1ccc2cc(CN(Cc3ccccc3)Cc3nnnn3C3CCCC3)c(=O)[nH]c2c1 | ? | . | -13%[10 µM]
Cc1ccccc1OCC(O)Cn1c(=N)n(Cc2ccccc2)c2ccccc21 (configuration not stated) | -9%[9.22 µM] | 32µM* | -8%[10 µM]
CO[C@]1(NC(=O)Cc2cccs2)C(=O)N2C(C(=O)O)=C(COC(N)=O)CS[C@H]21 | . | 18%[25.7 µM] | -8%[40.3 µM]
O=C(Nc1nn[nH]n1)c1nc(-c2ccccc2)cc(=O)[nH]1 | . | . | -10%[10 µM]
SMILES | HTT aggregate | ERK EGF block | HTT ATP protect
O=C(Cc1cccs1)Nc1cccc(-c2nc3cc4ccccc4cc3[nH]2)c1 | 25µM* | 11% | .
CN(C)CCOc1ncnc2c1oc1ccccc12 | ? | . | 15%
O=C(O)COc1ccc(OCCNC[C@@H](O)COc2ccccc2)cc1 | . | -16% | -40%
C#CC[N+](C)(C)CCCCCCCC | 8.9µM* | 2% | -12%[10 µM]
COC(=O)[C@H](CCSC)NC(=O)C/C=C\[C@@H](C)CO | . | . | -42%[10 µM]
COc1ccc(N2CCC(CNC(=S)Nc3cccc(OC)c3)C2)cc1 (configuration not stated) | 16% | ? | -38%[10 µM]
O=C1CCCC=C1[C@H](O)c1ccc([N+](=O)[O-])cc1 | . | . | -10%[10 µM]
CC1(C)[C@@H](O)CC[C@@]2(C)[C@H]1CC[C@]1(C)[C@H]2C(=O)C=C2[C@@H]3C[C@@](C)(C(=O)O)CC[C@]3(C)CC[C@@]21C | . | . | -5%
CCCn1c(NC(=O)c2ccco2)nc2ccccc21 | ? | . | -4%
Cc1ccc(NC(=O)c2ccc(NCCCN3CCOCC3)c([N+](=O)[O-])c2)cc1Cl | 25µM* | -2% | 26%[10 µM]
CN(C)C(=O)c1ccc(-c2nc(NC3CCNCC3)c3ccccc3n2)cc1 | . | . | -17%
Cc1cccc(C(=O)Nc2sc(C)c(-c3ccccc3)c2C#N)c1 | 22µM* | . | -54%
CN(C)c1ccc(/C=C/c2cc[n+](C)cc2)cc1 | 2.5µM* | . | -70%
Cc1ccc(S(=O)(=O)Nc2ccc(O)c(Sc3ncn[nH]3)c2)cc1 | . | -6% | .
COc1cc2ncnc(NCc3ccc(Cl)cc3)c2cc1OC | -21%[9.22 µM] | 2.2µM* | -87%
C#CCn1c(=NC(=O)c2ccc(S(=O)(=O)N3CCc4ccccc4C3)cc2)sc2cc(S(N)(=O)=O)ccc21 | 10µM* | -5% | -36%[10 µM]
COc1ccc(Nc2ccnc(Nc3ccc(OC)cc3)n2)cc1 | -26% | 35µM* | 11%[0.074 µM]
Nc1nc(-c2ccccc2)c(N=Nc2cccc3ccccc23)s1 | -6% | 20µM* | 35%[10 µM]
COC(=O)CNC(=O)[C@@]1(C)C=C[C@@H](Cc2ccccc2)N1C(C)=O | . | 13% | -14%
CCN(CC)CCn1c(-c2ccccc2)nc2c(NC3CCCCC3)nc(C)nc21 | . | 15% | -16%
CCCn1c(C)nc2c(NCCN3CCOCC3)nc(C)nc21 | . | -10% | 12%
CCCCNC(=O)C(c1ccc(OCC(=O)OC)c(C(=O)OC)c1)N(Cc1ccccc1)C(=O)CCCCCN1C(=O)NC(c2ccc(-c3ccccc3)cc2)C(C(=O)OCc2ccccc2)=C1C (configuration not stated) | . | 0% | -1%
COc1ccc(-c2nc(NC(=O)CSc3nnc4ccccn34)ns2)cc1 | ? | . | -13%
O=C(Nc1ccc(OC(F)F)c(Cl)c1)Nc1ccc2c(c1)OCO2 | 11µM* | . | -2%[10 µM]
CCCCN(CC)S(=O)(=O)c1cccc2cccnc12 | . | . | 15%
SMILES | HTT aggregate | ERK EGF block | HTT ATP protect
CCCCNC(=O)NS(=O)(=O)c1ccc(N)cc1 | -8% | . | ?
CC1=CC2C(C)(C)CC(=O)C[C@]2(C)CC1COc1ccc2c(c1)CC(=O)C=C2 (some centres not stated) | . | ? | -92%
CCN(CC)c1c([N+](=O)[O-])ncn1C | 14% | . | 5%
Cc1c(C#N)c(NC(=O)CCl)n(Cc2ccc(F)cc2)c1C | 6.3µM* | -2%[57.5 µM] | -91%
COc1cc(C(=O)Oc2ccccc2/C=N/NC(=O)c2ccc(Cl)cc2)cc(OC)c1OC | 2.8µM* | -2% | -88%[10 µM]
O=C(NCc1cccnc1)c1ccc(COc2ccc3c(c2)CCC3)o1 | 8.9µM* | . | 6%[10 µM]
CCc1cccc(C)c1NC(=O)c1ccoc1C | 6% | . | -5%
c1ccc(C2=Nn3c(nnc3-c3cccs3)SC2)cc1 | -2%[9.22 µM] | -9%[57.5 µM] | 15%[10 µM]
COc1ccc(-c2csc3ncnc(NCCN4CCOCC4)c23)cc1 | 13µM* | . | -26%

Bioassay records from PubChem.
